Rows were chosen to be rich in hits. Some 7.3% of all compounds tested hit in one or more screens of this group.
Rab9 promoter act: activates the Rab9 promoter | 2.8% of 320,000 active | Potency, µM (top dose mostly 9.22 µM), actives largely listed as activators | Huh7 Rab9 promoter-luciferase reporter, luminescence, 24 h; note: nearly all actives have a fitted effect of over 60% in size
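Using Huh7 cells stably transfected with Rab9 promoter–luciferase, compounds were incubated 24 h at 37 °C, 5% CO2; luciferase luminescence was read 10 min after reagent addition.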
ELG1 genotoxic: induces genotoxicity in HEK293T cells with luciferase-tagged ELG1. AID 504466. HEK293T ELG1-luciferase reporter, luminescence, 16 h. 1.3% of 330,000 active. Potency, µM (highest dose often 46 µM), usual class: activators; note: nearly all actives have a fitted effect of over 60% in size
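DMSO vehicle served as control against compound-treated ELG1-luciferase HEK293T cells; exposure lasted 16 hr at 37 °C and 5% CO2, followed by ONE-Glo luminescence detection after 30 min.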
p53 reactivation: mutant p53 re-activation in reporter cells; H1299 p53-A138V BP100-luciferase reporter, luminescence, 24 h; Potency, µM (titrated, usually from 92.2 µM), hits mostly activators; 0.063% of 320,000 active; note: nearly all actives have a fitted effect of over 45% in size
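H1299 (p53-null), stable ts p53-A138V + BP100-Luc; 1000 cells/well, Opti-MEM/10% FBS; cpd 4 pt, 1:5; 24 h, 37 deg C, 5% CO2; detection reagent 10 min RT; luminescence.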
FLuc counter: firefly luciferase modulation, counter-screen for miR-21 project; P08659; AID 588342; purified FLuc, Km substrates, luminescence inhibition; 6.9% of 360,000 active; Potency, µM (highest dose often 57.5 µM), actives largely listed as inhibitors; note: nearly all actives have a fitted effect of over 55% in size
Target sequence (P08659 whole entry, looked up): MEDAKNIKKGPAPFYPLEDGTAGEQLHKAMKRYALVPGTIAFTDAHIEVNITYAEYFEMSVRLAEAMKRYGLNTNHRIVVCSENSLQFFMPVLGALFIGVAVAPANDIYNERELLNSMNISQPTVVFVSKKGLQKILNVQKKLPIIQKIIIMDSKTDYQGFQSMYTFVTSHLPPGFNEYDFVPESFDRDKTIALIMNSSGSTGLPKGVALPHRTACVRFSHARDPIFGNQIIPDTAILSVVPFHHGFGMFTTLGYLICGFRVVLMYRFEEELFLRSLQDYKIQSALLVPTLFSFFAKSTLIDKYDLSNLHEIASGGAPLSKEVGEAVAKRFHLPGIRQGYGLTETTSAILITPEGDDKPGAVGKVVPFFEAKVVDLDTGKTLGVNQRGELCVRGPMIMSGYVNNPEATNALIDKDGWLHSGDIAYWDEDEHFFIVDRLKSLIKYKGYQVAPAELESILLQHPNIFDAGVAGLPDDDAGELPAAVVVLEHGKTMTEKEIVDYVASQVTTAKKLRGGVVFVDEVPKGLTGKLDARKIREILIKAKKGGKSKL
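Purified P. pyralis luciferase (10nM final) with 10uM D-luciferin and 10uM ATP (Km levels) in 50mM Tris acetate pH 7.5, 10mM Mg acetate, 0.01% Tween-20, 0.05% BSA; qHTS 6-point titration, ~60 µM downward; luminescence read.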
NPC1 prom act: activators of NPC1 promoter; Huh7 NPC1 promoter luciferase reporter, 24 h; Potency, µM (series often up to 9.22 µM), hits mostly activators; 2.4% of 320,000 active; AID 485313; note: nearly all actives have a fitted effect of over 60% in size
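In 1536-well qHTS, Huh7 cells harboring an NPC1 promoter–luciferase construct received compound for 24 h; activation was quantified by luminescence following luciferase reagent addition.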
SMN2 splice up: enhancers of SMN2 splice variant expression; HEK293 SMN2-luciferase splicing reporter, luminescence, 30-36 h; 2.8% of 210,000 active; AID 1458; Potency, µM (titrated, usually from 46.1 µM), hits mostly activators; note: nearly all actives have a fitted effect of over 55% in size
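qHTS luciferase splicing reporter: luminescence rises when SMN2 exon 7 is included in transfected HEK293 cells. Compound exposure lasted 30-36 h at 37C, with 4.5 mM final sodium butyrate as control, followed by a ONE-Glo read.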
Large screens that a line does not name were inactive. Calls come from the whole dose curve; as a rule, active = well fitted curve in the direction sought with a large enough effect; inconclusive = small, poorly fitted or top-dose-only effect, or another doubt; inactive = no such curve, though single readings can be large; an effect the other way counts as inactive or inconclusive.

O=C(O)c1cccc(SSc2cccc(C(=O)O)c2)c1	none (no result: Rab9 promoter act, ELG1 genotoxic, p53 reactivation, FLuc counter, NPC1 prom act)
COc1cccc(Nc2nnc(SCC(=O)N(CC(C)C)CC(C)C)s2)c1	FLuc counter 11µM (no result: SMN2 splice up)
Cc1cc(C(=O)N/N=C/c2ccc(OCc3ccccc3)cc2)c(C)o1	FLuc counter inconclusive
COC(=O)C1=C(C)N(Cc2ccc3c(c2)OCO3)C(=O)C1	none
CCN=C1S/C(=C\c2cc(Br)c(O)c(OC)c2)C(=O)N1CC	none (no result: SMN2 splice up)
Cc1ccc(OCC(=O)c2ccc3c(c2)CCCC3)cc1C	Rab9 promoter act 1.1µM, ELG1 genotoxic inconclusive, p53 reactivation inconclusive, FLuc counter 9.5µM, NPC1 prom act 0.56µM
Cc1ccc(C(=O)n2c(=S)nc3ccccn32)cc1	Rab9 promoter act 0.63µM, ELG1 genotoxic inconclusive, p53 reactivation inconclusive, FLuc counter 0.12µM, NPC1 prom act 0.79µM, SMN2 splice up 2µM
O=C(NNS(=O)(=O)c1ccccc1)C1CCCCC1	none (no result: SMN2 splice up)
Cc1cccc(C(=O)OC2CCOC2=O)c1O (stereo unspecified)	none (no result: SMN2 splice up)
COc1ccc(N2CCN(c3cc(C)c4ccc(O)cc4n3)CC2)cc1	none
CCc1cccc(NC(=O)CSc2nncn3c2cc2sccc23)c1	none (no result: Rab9 promoter act, ELG1 genotoxic, p53 reactivation, NPC1 prom act, SMN2 splice up)
CCCCCN1C=CC(=C2C(=O)c3ccccc3C2=O)C=C1	Rab9 promoter act 0.016µM, FLuc counter 0.067µM, NPC1 prom act 0.13µM
COc1ccc(C(=O)/C=C/c2cn(CC(O)CN3CCc4ccccc43)c3ccccc23)cc1 (stereo unspecified)	none (no result: Rab9 promoter act, ELG1 genotoxic, p53 reactivation, NPC1 prom act)
COc1cccc(NC(=O)/C=C/c2ccccc2[N+](=O)[O-])c1	Rab9 promoter act 3.98µM, ELG1 genotoxic inconclusive, p53 reactivation inconclusive, FLuc counter 5.36µM, NPC1 prom act inconclusive, SMN2 splice up 3.16µM
c1ccc(-c2nnc(-c3ccccn3)s2)nc1	Rab9 promoter act 0.0891µM, ELG1 genotoxic inconclusive, FLuc counter 1.35µM, NPC1 prom act 0.1µM (no result: SMN2 splice up)
CCCOc1ccc(-c2nn(-c3ccccc3)cc2C2NC(=O)NC(C)=C2C(=O)OC(C)C)cc1 (stereo unspecified)	none (no result: Rab9 promoter act, ELG1 genotoxic, p53 reactivation, NPC1 prom act)
Cc1ccnc(NC(=O)c2ccc(Cl)s2)c1	Rab9 promoter act 1.6µM, ELG1 genotoxic inconclusive, p53 reactivation inconclusive, FLuc counter 7.6µM, NPC1 prom act 3.2µM (no result: SMN2 splice up)
O=C(Nc1ccc2c(c1)OCO2)c1noc2c1CCCCC2	Rab9 promoter act 0.447µM, ELG1 genotoxic inconclusive, p53 reactivation inconclusive, FLuc counter 2.13µM, NPC1 prom act 0.562µM, SMN2 splice up 5.62µM
COc1ccc2oc(-c3ccc(C)c(NC(=O)CSc4ccc(Cl)cc4)c3)nc2c1	p53 reactivation inconclusive
Cc1ccc(C(=O)CC(=O)c2ccc(C(C)(C)C)cc2)cc1	Rab9 promoter act inconclusive, FLuc counter 9.53µM, NPC1 prom act inconclusive (no result: SMN2 splice up)
CC(C)(C)NCCOc1ccc2ccccc2c1	none
S[C@@H]1CCCN(Cc2ccccc2)C1	none (no result: Rab9 promoter act, ELG1 genotoxic, p53 reactivation, FLuc counter, NPC1 prom act)
O=C(N/N=C/c1c[nH]c2ccccc12)c1cc(-c2ccc3ccccc3c2)n[nH]1	p53 reactivation inconclusive, FLuc counter 9.5µM
Cc1ccc2oc(-c3ccco3)cc(=O)c2c1	Rab9 promoter act 2.8µM, ELG1 genotoxic 21µM, FLuc counter 9.5µM, NPC1 prom act inconclusive, SMN2 splice up inconclusive
COc1ccccc1-c1cc(C(=O)Nc2cc(OC)c(OC)c(OC)c2)no1	none (no result: Rab9 promoter act, ELG1 genotoxic, p53 reactivation, NPC1 prom act)
O=C(Nc1cccc(S(=O)(=O)N2CCCCC2)c1)c1ccc(OCC2CCCO2)cc1 (stereo unspecified)	FLuc counter 15.1µM
COc1ccc(/C=C/C(=O)N2CCC(c3nc4ccccc4o3)CC2)cc1OC	none (no result: Rab9 promoter act, ELG1 genotoxic, p53 reactivation, NPC1 prom act, SMN2 splice up)
O=C(Nc1nnc(SCC(=O)N2CCCCC2)s1)c1ccc(F)cc1F	FLuc counter 8.5µM (no result: SMN2 splice up)
CN(C(=O)C1CCOC1)c1nnc(-c2ccccn2)s1 (stereo unspecified)	Rab9 promoter act inconclusive, ELG1 genotoxic 20.6µM, p53 reactivation inconclusive, FLuc counter 15.1µM
COc1cccc(CNC(=O)CCc2c(C)nn(-c3ccc(N4CCCC4)nn3)c2C)c1	none (no result: Rab9 promoter act, ELG1 genotoxic, p53 reactivation, NPC1 prom act, SMN2 splice up)
